Only a selection was taken, and hits are over-represented in it overall.
CD40 NFkB inh: inhibitors of CD40-induced NF-kB signaling, primary screen, BL2 cells, luciferase reporter, single point; CD40L-induced, 4 h; inhibition, % at 10 µM; actives 0.94% (n = 83,000); AID 1053188, 2014;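 active = mean inhibition of at least 50% with a set share of replicates also reaching that level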;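 note: 0% = neutral control wells and 100% = IKK inhibitor VII at 50 µM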
The depositor's hits bear a star; [ ] = remark or other dose.

SMILES	CD40 NFkB inh
CC(=O)N1[C@H](CN(CC(C)C)C(=O)c2ccccn2)[C@H](c2ccccc2)[C@@H]1CO	-2[25 µM]
C[C@@H]1CN(C)C(=O)c2cccnc2O[C@H]1CN(C)S(C)(=O)=O	35*
C[C@@H]1CN([C@@H](C)CO)C(=O)c2ccccc2-c2ccccc2CO[C@@H]1CN(C)C(=O)Nc1ccc2c(c1)OCO2	-13[25 µM]
CCOc1ncccc1C(=O)OC(C)C(=O)Nc1ccc(Cl)cn1 (centres undefined)	68*
COc1ccc2c3c(n(C)c2c1)[C@H](CO)N(Cc1ccc(Cl)cc1)CC31CN(C(=O)NC(C)C)C1	7[25 µM]
Cc1ccc2nc(N(CCCN(C)C)C(=O)CS(=O)(=O)c3ccccc3)sc2c1	2
Cc1cc(N)c(C)c([N+](=O)[O-])c1C	7
N#C[C@@H]1N[C@H](CO)[C@H]1c1ccc(C#CC2CCCC2)cc1	13
COc1cccc(-c2cccc(-c3nc(C(=O)O)cc4c3[C@@H](CCO)N(S(=O)C(C)(C)C)C4)c2)c1 (some centres undefined)	-7[25 µM]
C[C@@H]1CN([C@H](C)CO)C(=O)Cc2cc(NC(=O)Cc3cn(C)c4ccccc34)ccc2O[C@H]1CN(C)Cc1ccc(C(F)(F)F)cc1	72*[25 µM]
CO[C@H](C(=O)N(C)C[C@@H]1OCc2ccccc2-c2c(n(C)c3ccccc23)C(=O)N([C@@H](C)CO)C[C@@H]1C)c1ccccc1	8[25 µM]
COc1cc(/C=N/n2cnnc2)ccc1OC(=O)c1ccncc1	65*
Cc1ccc(NC(=S)NNC(=S)Nc2ccc(C)cc2)cc1	-42
COc1cccc(S(=O)(=O)N2[C@@H]3CNC[C@H]2C3c2ccc(/C=C/c3ccccc3)cc2)c1 (some centres undefined)	-4[25 µM]
C[C@@H]1CN(C)C(=O)Cc2cc(N(C)C)ccc2O[C@H]1CN(C)C(=O)OC(C)(C)C	-1
Cc1ccc(-c2cc(C(=O)NCc3ccco3)c3ccccc3n2)o1	-10
O=C1c2ccccc2-c2nc3ccccc3nc21	-118
CCOC(=O)COc1ccc2nsnc2c1Cl	9
O=C(Cc1ccccc1)N1CC[C@@H]2[C@H]1c1cc(-c3cccc(F)c3)ccc1N[C@@H]2CO	70*[25 µM]
CCCC#Cc1cnc2c(c1)C(=O)N([C@@H](C)CO)C[C@@H](C)[C@@H](CN(C)C(=O)Cc1ccncc1)O2	7[25 µM]
c1cc2c(cc1C1=NNC(=NC3CC3)SC1)OCCO2	92*
O=C(COC(=O)CCN1C(=O)c2cccc([N+](=O)[O-])c2C1=O)NCc1ccccc1	6
CCOC(=O)c1ccc(NS(C)(=O)=O)cc1	-3
Cc1[nH]c2ccccc2c1C1=CC(=O)C=CC1=O	91*
Cc1cc(C)c2nc(C(F)(F)F)c(C#N)c(N)c2c1	20
SMILES	CD40 NFkB inh
COCC(=O)N1C[C@H](C)[C@H](OC)CN(C)C(=O)c2ccc(NC(=O)Nc3cccc(F)c3)cc2OC[C@@H]1C	1[25 µM]
Cc1ccc(NC(=O)N2CCC(c3nc4c(nnn4Cc4cccc(Cl)c4)c(=O)[nH]3)CC2)cc1	42
CC(=O)[C@@]1(O)CCC2C3CC[C@H]4C[C@@H](O)CC[C@]4(C)C3CC[C@@]21C (some centres undefined)	-4
CC(C)=NNc1ncnc2nc[nH]c12	-17
CC1=C(C#N)c2nc(N)c(C#N)c(C)c2/C1=C\c1ccccc1	49*
O=C(Nc1ccc(F)cc1)N1C[C@@H]2N[C@H](C1)C2c1ccc(-c2ccccc2F)cc1 (some centres undefined)	-4
C1CCC(C(CC2CCCCN2)C2CCCCC2)CC1 (centres undefined)	78*
CC(=O)N(C)C[C@H]1Oc2ccc(NC(=O)NC(C)C)cc2C(=O)N(C)C[C@H]1C	-2
O=C(C[C@@H]1CC[C@@H]2[C@H](COC[C@@H](O)CN2CC2CCCCC2)O1)NCC1CC1	-36
COc1ccc(S(=O)(=O)N(Cc2cccnc2)Cc2cc3ccccc3[nH]c2=O)cc1	6
Cc1sc2ncnc(SCc3ccco3)c2c1C	4
CSc1nsc(SC)c1C(=O)OCC(F)(F)F	-17
O=[N+]([O-])c1ccc2c(c1)c(-c1ccccc1)nc1nncn12	1
C[C@H](CO)N1C[C@H](C)[C@@H](CN(C)C(=O)Nc2ccccc2C(F)(F)F)OCc2ccccc2-c2c(n(C)c3ccccc23)C1=O	8[25 µM]
CC(=NNc1ccc2ccccc2n1)c1ccccc1O	96*
O=C(C1CCC1)N1CC2(C1)[C@@H](c1ccccc1)[C@@H](CO)N2Cc1nccs1	-3[25 µM]
c1ccc2[nH]c(-c3ccc4c(c3)OCO4)nc2c1	14
CN1CCN(Cc2nc3c(c(=O)n(C)c(=O)n3C)n2CCCc2ccccc2)CC1	3

Screening results: PubChem, Broad Institute
